In the antibiotic and cytotoxicity screens of Wong et al. (2023):
About 1,500 (3.8%) of roughly 39,000 compounds were called active. The entries come from a sample that favours actives as a whole.

The compounds below were run on HSkMC (human skeletal muscle cells) (assay: cytotoxicity call (relative viability < 0.9)). Settings: 10 µM.

Row | Compound | cytotoxicity call
1 | CO[C@@H]1CN(C)C(=O)c2ccc(NC(=O)C3CC3)cc2OC[C@@H](C)N(C(=O)Cc2ccccn2)C[C@@H]1C | inactive
2 | COc1ncc(NC(=O)C2CC2)c(OC)n1 | inactive
3 | C[C@@H]1CN([C@@H](C)CO)C(=O)c2cc(NC(=O)Nc3ccccc3)ccc2O[C@H]1CN(C)Cc1ccc(-c2ccccc2)cc1 | inactive
4 | C[C@@H]1CN([C@@H](C)CO)C(=O)c2cc(NC(=O)Cc3cn(C)c4ccccc34)ccc2O[C@@H]1CN(C)Cc1ccc(Cl)c(Cl)c1 | active
5 | C[C@@H]1CN([C@@H](C)CO)C(=O)c2cc(NC(=O)Nc3ccc(C(F)(F)F)cc3)ccc2O[C@H]1CN(C)Cc1ccccc1 | active
6 | C[C@@H]1CN([C@@H](C)CO)C(=O)c2cc(NC(=O)Cc3ccccc3)ccc2O[C@@H](C)CCCCO[C@@H]1CN(C)C(=O)Nc1ccccc1 | inactive
7 | C[C@@H]1CN([C@@H](C)CO)C(=O)c2cc(NC(=O)Nc3ccccc3)ccc2O[C@@H](C)CCCCO[C@H]1CN(C)S(=O)(=O)c1ccc(C(F)(F)F)cc1 | inactive
8 | C[C@H]1CN([C@@H](C)CO)C(=O)Cc2cc(NC(=O)Cc3cn(C)c4ccccc34)ccc2O[C@H]1CN(C)Cc1ccc(Oc2ccccc2)cc1 | active
9 | C[C@@H]1CN([C@H](C)CO)C(=O)c2cc(NC(=O)Cc3cn(C)c4ccccc34)ccc2O[C@H]1CN(C)Cc1ccc(Oc2ccccc2)cc1 | inactive
10 | O=C(C[C@H]1C[C@H]2c3cc(NC(=O)c4ccc5c(c4)OCO5)ccc3O[C@H]2[C@@H](CO)O1)NCc1ccc(Oc2ccccc2)cc1 | inactive
11 | CC(N)(Cc1ccc2c(c1)OCO2)C(=O)O (stereo not given) | inactive
12 | C=CCC[C@H](Cc1ccc(F)cc1)C(=O)OC[C@@H](NC(=O)[C@@H](CC=C)CC(=O)N(CCO)Cc1ccccc1)c1ccccc1 | active
13 | CC(C)(C)[S@](=O)N1Cc2cc(C(=O)NCC(F)(F)F)nc(-c3cccc(-c4cccc(F)c4)c3)c2[C@@H]1CCO | inactive
14 | C[C@H]1CN([C@@H](C)CO)C(=O)c2cc(NS(=O)(=O)c3ccccc3)ccc2O[C@@H]1CN(C)S(=O)(=O)c1ccc(F)cc1 | inactive
15 | COC(=O)C[C@](O)(CCCC(C)(C)O)C(=O)O[C@@H]1C(OC)=C[C@]23CCCN2CCc2cc4c(cc2[C@H]13)OCO4 | active
16 | C[C@@H]1CCCCO[C@H](CN(C)C(=O)Nc2ccc3c(c2)OCO3)[C@H](C)CN([C@@H](C)CO)C(=O)c2cc(NS(=O)(=O)c3ccc(F)cc3)ccc2O1 | inactive
17 | CC(C)c1onc(-c2c(Cl)cccc2Cl)c1COc1ccc(C=Cc2cccc(C(=O)O)c2)c(Cl)c1 | inactive
18 | COc1ccc(C#Cc2ccc([C@@H]3[C@H]4CN(S(=O)(=O)c5cn(C)cn5)CCCCN4[C@H]3CO)cc2)cc1 | inactive
19 | C[C@H](CO)N1C[C@H](C)[C@H](CN(C)Cc2ccccc2)Oc2ccc(NS(=O)(=O)c3cn(C)cn3)cc2CC1=O | inactive
20 | Brc1ccc2nc(N3CCCN(Cc4ccccc4)CC3)nc(NC3CCN(Cc4ccccc4)CC3)c2c1 | active
21 | C=C1c2cccc(O)c2C(=O)C2=C(O)[C@]3(O)C(O)=C(C(N)=O)C(=O)[C@@H](N(C)C)[C@@H]3[C@@H](O)[C@H]12 | inactive

Row | Compound | cytotoxicity call
22 | CCCCc1oc2ccccc2c1C(=O)c1cc(I)c(OCCN(CC)CC)c(I)c1.Cl | inactive
23 | COc1ccc(CN(C)C[C@H]2OCCCC[C@@H](C)Oc3ccc(NC(=O)Nc4ccc(F)cc4)cc3C(=O)N([C@H](C)CO)C[C@H]2C)cc1 | active
24 | COc1ccc(NC(=O)Nc2ccc3c(c2)C(=O)N([C@H](C)CO)C[C@H](C)[C@H](CN(C)S(=O)(=O)c2ccccc2)OCCCC[C@H](C)O3)cc1 | inactive
25 | COc1ccc(NC(=O)Nc2ccc3c(c2)C(=O)N([C@@H](C)CO)C[C@H](C)[C@H](CN(C)C(=O)Nc2cccc4ccccc24)O3)cc1 | inactive
26 | Cc1ccc(S(=O)(=O)Nc2ccc3c(c2)CC(=O)N([C@H](C)CO)C[C@H](C)[C@@H](CN(C)Cc2ccc(C(F)(F)F)cc2)O3)cc1 | inactive
27 | C[C@H](CO)N1C[C@H](C)[C@H](CN(C)C(=O)Nc2ccc(C(F)(F)F)cc2)OCCCC[C@H](C)Oc2ccc(NC(=O)C3CCCCC3)cc2C1=O | inactive
28 | C[C@H](CO)N1C[C@H](C)[C@@H](CN(C)Cc2ccc3c(c2)OCO3)Oc2ccc(NC(=O)Nc3ccc(C(F)(F)F)cc3)cc2CC1=O | active
29 | C[C@@H]1CN([C@@H](C)CO)C(=O)c2cc(NC(=O)Nc3ccc(F)cc3)ccc2O[C@@H]1CN(C)C(=O)Nc1cccc2ccccc12 | active
30 | CS(=O)(=O)N1[C@@H]2c3ccc(-c4ccc(F)cc4)c(=O)n3C[C@@H]2[C@@H](CO)[C@@H]1C(=O)O | inactive
31 | Cc1ccc(OCc2ccc(Cl)cc2)c(C(C)(C)C)c1 | inactive
32 | C[C@@H]1CN([C@@H](C)CO)C(=O)c2cc(NC(=O)Nc3cccc4ccccc34)ccc2O[C@@H](C)CCCCO[C@H]1CN(C)Cc1ccccc1 | inactive
33 | C[C@H]1CN([C@@H](C)CO)C(=O)c2cc(NC(=O)Nc3cccc4ccccc34)ccc2O[C@@H]1CN(C)Cc1ccc(C(=O)O)cc1 | inactive
34 | C[C@H](O)C#Cc1cnc2c(c1)C(=O)N([C@H](C)CO)C[C@@H](C)[C@@H](CN(C)C(=O)CN1CCOCC1)O2 | inactive
35 | O=C(C[C@@H]1CC[C@H]2[C@@H](COC[C@H](O)CN2C(=O)c2ccncc2)O1)NC1CCC1 | inactive
36 | Cc1noc(C)c1NC(=O)N(C)C[C@@H]1OCCCC[C@@H](C)Oc2ccc(NS(=O)(=O)c3ccc(Cl)cc3)cc2C(=O)N([C@H](C)CO)C[C@@H]1C | inactive
37 | C[C@@H]1CN([C@@H](C)CO)C(=O)c2cc(NC(=O)c3ccccc3)ccc2O[C@@H](C)CCCCO[C@H]1CN(C)S(=O)(=O)c1cccs1 | inactive
38 | COc1ccc(NC(=O)Nc2ccc3c(c2)C(=O)N([C@H](C)CO)C[C@@H](C)[C@@H](CN(C)C(=O)Nc2cccc4ccccc24)O3)cc1 | active
39 | COc1ccc(C[C@H]2c3cc(OC)c(OC)cc3CC[N@+]2(C)CCC(=O)OCCCCCOC(=O)CC[N@+]2(C)CCc3cc(OC)c(OC)cc3[C@@H]2Cc2ccc(OC)c(OC)c2)cc1OC | inactive
40 | C[C@H](CO)N1C[C@H](C)[C@@H](CN(C)Cc2ccc(Cl)c(Cl)c2)Oc2c(NC(=O)Nc3ccc(F)cc3)cccc2C1=O | active
41 | NC(=O)c1cccc(S(N)(=O)=O)c1 | inactive
42 | O=C(NCc1nc2ccccc2[nH]1)C1=C[C@@H](c2ccc(Br)cc2)C[C@@H](OCc2ccc(CO)cc2)O1 | inactive

Row | Compound | cytotoxicity call
43 | COc1ccccc1S(=O)(=O)N(C)C[C@@H]1Oc2c(NC(=O)Nc3cccc4ccccc34)cccc2C(=O)N([C@@H](C)CO)C[C@H]1C | inactive
44 | C[C@@H]1CCCCO[C@@H](CN(C)S(=O)(=O)c2cn(C)cn2)[C@H](C)CN([C@@H](C)CO)C(=O)c2cc(NC(=O)CCCN(C)C)ccc2O1 | inactive
45 | C[C@H](CO)N1C[C@H](C)[C@@H](CN(C)Cc2ccc(-c3ccccc3)cc2)Oc2ccc(NS(=O)(=O)c3cccs3)cc2C1=O | inactive
46 | Cn1cnc(S(=O)(=O)N[C@H]2CC[C@@H](CC(=O)N3CCN(c4ccccc4)CC3)O[C@H]2CO)c1 | inactive
47 | C[C@@H]1CCCCO[C@H](CN(C)Cc2ccc(Cl)c(Cl)c2)[C@H](C)CN([C@@H](C)CO)C(=O)c2cc(NS(C)(=O)=O)ccc2O1 | inactive
48 | C[N+](C)(CCOc1ccccc1)Cc1ccccc1.O=C([O-])c1cc2ccccc2cc1O | inactive
49 | NCc1ccc2nsnc2c1 | inactive
50 | COc1ccc2c3c([nH]c2c1)[C@@H](CO)N(Cc1ccccc1)C[C@]13CCN(CC1)C(=O)Nc1cccc(c1)F | inactive
51 | C[C@H](CO)N1C[C@H](C)[C@H](CN(C)Cc2ccc(C(=O)O)cc2)OCCCC[C@H](C)Oc2ccc(NC(=O)Nc3ccccc3)cc2C1=O | inactive
52 | C[C@H]1CCCCO[C@H](CN(C)Cc2ccc(Cl)c(Cl)c2)[C@@H](C)CN([C@@H](C)CO)C(=O)c2cc(NC(=O)Nc3ccccc3)ccc2O1 | inactive
53 | CC(C)CC#Cc1cnc2c(c1)C(=O)N([C@H](C)CO)C[C@@H](C)[C@H](CN(C)C(=O)CCN1CCCCC1)O2 | inactive
54 | COc1ccc(NC(=O)N(C)C[C@H]2OCCCC[C@H](C)Oc3ccc(NS(=O)(=O)c4ccc(C)cc4)cc3C(=O)N([C@@H](C)CO)C[C@H]2C)cc1 | inactive
55 | O=C(O)C1C(=CCO)OC2CC(=O)N21.[LiH] (stereo not given) | inactive
56 | Cc1noc(C)c1S(=O)(=O)Nc1ccc2c(c1)C(=O)N([C@H](C)CO)C[C@@H](C)[C@@H](CN(C)Cc1ccc(Oc3ccccc3)cc1)O2 | inactive
57 | COc1ccc(NC(=O)Nc2ccc3c(c2)C(=O)N([C@H](C)CO)C[C@H](C)[C@@H](CN(C)C(=O)Nc2cccc4ccccc24)O3)cc1 | inactive
58 | COc1cc2c(=O)c(-c3ccc4c(c3)OCO4)coc2c2c1OC(C)(C)C=C2 | inactive
59 | C[C@H]1CCCCO[C@H](CN(C)C(=O)Nc2ccc(C(F)(F)F)cc2)[C@@H](C)CN([C@@H](C)CO)C(=O)c2cc(NC(=O)Nc3ccc(C(F)(F)F)cc3)ccc2O1 | inactive
60 | CO[C@H]1C[C@H](O[C@H]2[C@H](C)O[C@@H](O[C@@H]3/C(C)=C/C[C@@H]4C[C@@H](C[C@]5(C=C[C@H](C)[C@@H](C6CCCCC6)O5)O4)OC(=O)[C@@H]4C=C(C)[C@@H](O)[C@H]5OC/C(=C\C=C\[C@@H]3C)[C@]54O)C[C@@H]2OC)O[C@@H](C)[C@@H]1O | inactive
61 | C[C@H]1CCCCO[C@H](CN(C)S(=O)(=O)c2ccccc2)[C@@H](C)CN([C@@H](C)CO)C(=O)c2cc(NS(=O)(=O)c3cn(C)cn3)ccc2O1 | inactive
62 | NC(=O)NCC#Cc1ccc2c(c1)[C@]1(C(=O)N2)[C@H](C(=O)O)[C@H]2C(=O)O[C@H](c3ccccc3)[C@H](c3ccccc3)N2[C@@H]1c1ccc(OCCO)cc1 | inactive
